Measured values reported in PubChem BioAssay AID743314 (Broad Institute, 2014).
Results with a measured potency or affinity are listed apart. Inconclusive results are not listed. Active and inactive are the calls of the source.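 Rule for the calls: active = fitted half-maximal concentration no higher than twice the top tested dose, in every repeat run; inconclusive = repeat runs disagree, poor fit, or flat partial inhibition; inactive = the rest.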

target: Endoplasmic reticulum aminopeptidase 1 (Homo sapiens) (UniProt Q9NZ08); assay: inhibition of human ERAP1 enzyme activity – biochemical, cherry-pick, set 2, plate reader, dose response (AID 743314); details: Recombinant ERAP1, Leu-AMC fluorescence, 60 min; series mostly up to 11 µM;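 note: 0% = neutral control wells and -100% = L-leucinethiol positive control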
Sequence (Q9NZ08 whole entry, looked up): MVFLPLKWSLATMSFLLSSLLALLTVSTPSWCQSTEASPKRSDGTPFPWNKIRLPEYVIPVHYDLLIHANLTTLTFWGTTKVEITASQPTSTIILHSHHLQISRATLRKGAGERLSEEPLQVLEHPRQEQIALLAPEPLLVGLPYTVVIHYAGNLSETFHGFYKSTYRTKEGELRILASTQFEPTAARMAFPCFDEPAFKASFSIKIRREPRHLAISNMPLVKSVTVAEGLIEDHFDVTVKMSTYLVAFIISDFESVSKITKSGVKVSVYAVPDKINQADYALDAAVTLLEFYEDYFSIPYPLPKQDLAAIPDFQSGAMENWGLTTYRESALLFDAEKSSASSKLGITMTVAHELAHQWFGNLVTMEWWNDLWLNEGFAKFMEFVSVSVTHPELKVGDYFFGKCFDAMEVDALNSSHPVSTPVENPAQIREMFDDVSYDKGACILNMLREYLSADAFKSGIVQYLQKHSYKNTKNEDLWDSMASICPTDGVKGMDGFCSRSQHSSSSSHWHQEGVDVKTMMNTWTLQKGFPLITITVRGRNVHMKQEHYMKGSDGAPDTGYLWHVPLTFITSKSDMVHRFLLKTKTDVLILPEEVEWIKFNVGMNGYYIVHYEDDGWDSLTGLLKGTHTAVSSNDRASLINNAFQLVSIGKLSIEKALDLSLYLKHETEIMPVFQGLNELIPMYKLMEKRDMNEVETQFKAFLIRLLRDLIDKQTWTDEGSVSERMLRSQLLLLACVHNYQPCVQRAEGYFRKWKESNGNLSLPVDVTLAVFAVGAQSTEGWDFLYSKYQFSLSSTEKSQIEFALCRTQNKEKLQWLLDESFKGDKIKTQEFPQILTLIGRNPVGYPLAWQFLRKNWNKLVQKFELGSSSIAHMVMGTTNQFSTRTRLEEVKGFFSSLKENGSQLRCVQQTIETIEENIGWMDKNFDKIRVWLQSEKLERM

outcome, inactive:
O=S(=O)(Nc1cccc(-c2cn3c(n2)SCC3)c1)c1ccccc1F
C[C@@H]1CCCCO[C@H](CN(C)C)[C@@H](C)CN([C@@H](C)CO)C(=O)c2cc(NS(=O)(=O)c3ccc(Cl)cc3)ccc2O1
COc1ccccc1CN1CC[C@@H]2[C@H](CO)Nc3ccc(-c4cccc(C(=O)N(C)C)c4)cc3[C@@H]21
Cc1noc(C)c1S(=O)(=O)Nc1ccc2c(c1)C(=O)N([C@H](C)CO)C[C@@H](C)[C@@H](CN(C)CC1CCCCC1)OCCCC[C@@H](C)O2
Cc1noc(C)c1NC(=O)N(C)C[C@@H]1Oc2c(NC(=O)Nc3ccc(F)cc3)cccc2C(=O)N([C@@H](C)CO)C[C@@H]1C
Cc1ccc(C)c(NC(=O)C2CC(O)CN2C(=O)Oc2ccccc2)c1 (centres undefined)
CCc1nnc(NC(=O)c2cc(S(=O)(=O)N3CCOCC3)ccc2N2CCCCC2)s1
N#Cc1c(N)n(CCNC(=O)c2ccccc2)c2nc3ccccc3nc12
C[C@H](CO)N1C[C@H](C)[C@@H](CN(C)Cc2ccc(C(=O)O)cc2)OCCCC[C@H](C)Oc2ccc(NC(=O)Nc3ccccc3)cc2C1=O
C[C@H](CO)N1C[C@H](C)[C@H](CN(C)S(=O)(=O)c2ccccc2)Oc2ccc(NC(=O)CCN3CCOCC3)cc2C1=O
C[C@H](CO)N1C[C@H](C)[C@H](CN(C)C)Oc2c(NC(=O)Nc3ccc(C(F)(F)F)cc3)cccc2C1=O
CCCNC(=O)C[C@@H]1CC[C@@H]2[C@H](COC[C@H](O)CN2C(=O)Nc2cccc(Cl)c2)O1
Cc1noc(C)c1NC(=O)N(C)C[C@@H]1Oc2c(NC(=O)Nc3ccc(F)cc3)cccc2C(=O)N([C@@H](C)CO)C[C@H]1C
COc1ccc(NC(=O)Nc2ccc3c(c2)C(=O)N([C@@H](C)CO)C[C@H](C)[C@H](CN(C)Cc2ccc(C(=O)O)cc2)OCCCC[C@H](C)O3)cc1
C[C@@H]1CN([C@@H](C)CO)C(=O)Cc2cc(NC(=O)Nc3cccc4ccccc34)ccc2O[C@H]1CN(C)Cc1ccc(C(=O)O)cc1
CCOc1ccc(OCCCC(=O)N2CCN(S(=O)(=O)c3ccc(Cl)cc3)CC2)cc1
CC(=O)NC(CC(=O)NCCOc1ccccc1F)c1ccccc1 (centres undefined)
Cn1cnc(Sc2ncnc3nc[nH]c23)c1[N+](=O)[O-]
C[C@@H]1CCCCO[C@H](CN(C)Cc2ccc(C(=O)O)cc2)[C@H](C)CN([C@@H](C)CO)C(=O)c2cc(NC(=O)Nc3ccc(C(F)(F)F)cc3)ccc2O1
O=c1cc(CN2CCN(Cc3ccccc3)CC2)c2ccc(O)cc2o1
Cc1oc2c(c(C)cc3oc(=O)c(CC(=O)N[C@H](C(=O)O)C(C)C)c(C)c32)c1C
CCOc1ccccc1N1CCN(C(=O)C2=CC=CN3CCS(=O)(=O)N=C23)CC1
C[C@@H]1CCCCO[C@@H](CN(C)C)[C@H](C)CN([C@H](C)CO)C(=O)c2cc(NS(=O)(=O)c3ccc(Cl)cc3)ccc2O1

Activity change, negative = inhibition, inactive:
COc1ccc(C(=O)O)cc1S(=O)(=O)Nc1cc(C(F)(F)F)ccc1N1CCCCC1 239% [at 2.6 µM]
